PostGolgi ctrl: yeast control strain growth, post-Golgi counter-screen | efflux-deficient yeast background strain, growth absorbance A615, 16 h | inhibition, % at 10 µM | 98,000 tested, 5% active
PostGolgi yeast: growth inhibition of a yeast mutant, post-Golgi transport screen; 98,000 tested, 0.9% active; post-Golgi transport phenotypic cell assay; inhibition, % at 10 µM;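 note: yeast cells grown in 1536-well plates; yeast grown about 18 h at 30C before absorbance read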
CYP2C19 act: cytochrome P450 2C19 (human) activation | 96,000 tested, under 10 active | activation factor at 5 µM | recombinant CYP2C19, luciferin-H EGE luminescence; hits give high values; 0 = fully inhibited enzyme, 1 = untreated enzyme;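 active = activation factor of at least 2 at 5 µM in the primary screen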;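 note: 0 = wells with 2.5 mM tranylcypromine and 1 = vehicle-only wells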
Target sequence (P33261 whole entry, looked up): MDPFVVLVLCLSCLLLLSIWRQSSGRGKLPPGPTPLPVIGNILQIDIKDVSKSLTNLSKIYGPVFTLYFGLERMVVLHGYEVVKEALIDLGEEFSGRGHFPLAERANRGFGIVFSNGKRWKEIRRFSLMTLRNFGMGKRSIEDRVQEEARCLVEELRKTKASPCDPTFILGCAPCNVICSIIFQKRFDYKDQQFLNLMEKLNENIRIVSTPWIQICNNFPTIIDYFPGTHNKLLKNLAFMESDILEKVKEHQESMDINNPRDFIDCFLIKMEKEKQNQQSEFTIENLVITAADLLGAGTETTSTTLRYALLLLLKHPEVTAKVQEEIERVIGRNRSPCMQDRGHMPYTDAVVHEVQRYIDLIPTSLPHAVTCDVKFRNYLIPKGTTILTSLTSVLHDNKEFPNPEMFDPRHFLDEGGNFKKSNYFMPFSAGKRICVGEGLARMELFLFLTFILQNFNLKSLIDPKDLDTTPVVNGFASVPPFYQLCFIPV
CYP2C9 act: CYP2C9 (human) activation; P11712; recombinant CYP2C9, luciferin-H conversion, luminescence; hits give high values; factor 1 = untreated enzyme, 0 = blocked; activation factor at 5 µM; 96,000 tested, 1.4% active; AID 1024;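 active = activation factor of 2 or more for CYP2C9 at a 5 µM dose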;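 note: 0 = sulfaphenazole-blocked wells and 1 = vehicle-only wells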
CYP2C9 inhib: inhibitors of human CYP2C9. P11712. CYP2C9 Supersomes, luciferin-H conversion, luminescence. inhibition, % at 5 µM. 96,000 tested, 20% active;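 active = blocking of liver enzyme CYP2C9 beyond about 50% at 5 µM, limit read from the data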
CYP2C19 inhib: inhibitors of human CYP2C19; 96,000 tested, 21% active; P33261; CYP2C19 Supersomes, luciferin-H EGE luminescence, 30 min; inhibition, % at 5 µM;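 active = CYP2C19 inhibition above a set limit at 5 µM in the primary screen, cut at about 50% in these data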;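 note: plate controls were negative control wells for no effect and 2.5 mM tranylcypromine positive control for full effect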
The depositor's hits bear a star; . = not tested or not shown. Only some compounds are listed: those with a hit (about 32% of all), similar ones and a draw of the others. Cut-off read from the data, not from the text of the source, unless noted: active = inhibition above about 30%; inactive = the rest.

SMILES	PostGolgi ctrl	PostGolgi yeast	CYP2C19 act	CYP2C9 act	CYP2C9 inhib	CYP2C19 inhib
C=CCn1c(SCc2c(Cl)cccc2Cl)nnc1-c1cccnc1	5.9	-4.9	0.5	0.7	34.9	53.7*
COc1ccc(NC(=O)c2cc3ccccn3n2)cc1	-4.8	-4.2	0.6	0.8	18.0	38.4
CCOC(=O)CN(C(=O)CSc1nnc(CNc2ccc(F)cc2)o1)c1ccccc1	5.9	-1.9	0.4	0.2	77.6*	59.4*
Cc1ccc(NC(=O)/C(=C\c2cccnc2)NC(=O)c2ccco2)cc1	-0.3	8.9	0.9	0.9	10.1	6.0
N#CCCN(C(=O)CSc1ccc2c(c1)OCCO2)c1ccccc1	8.9	21.6	0.1	0.4	55.9*	92.8*
Cc1cccc(/N=C/c2c(O)cc(C)oc2=O)n1	0.8	13.2	1.1	1.1	-11.0	-14.6
COc1ccc(CN2CCCCC2c2cccnc2)c(OC)c1C (stereo unspecified)	.	.	0.6	0.9	5.0	38.5
CCOC(=O)c1[nH]cnc1C(=O)Nc1ccncc1	2.6	15.4	0.7	0.5	54.2*	33.0
COc1cc(C(=O)NCCC(=O)NCc2ccc3c(c2)OCO3)cc(OC)c1OC	8.7	2.6	1.2	1	3.8	-15.8
Cc1cc(O)c(C(C[N+](=O)[O-])c2ccc(Cl)cc2)c(=O)o1 (stereo unspecified)	9.3	0.2	0.5	0.2	83.7*	47.0
CCS(=O)(=O)c1ccc(O)c(NC(=O)Nc2ccccc2)c1	2.4	-7.6	1	0.8	18.9	4.0
Cc1cc2cc(CNC(=O)c3cc4ccccc4o3)ccc2n1C	0.6	-2.1	0.8	0.8	24.5	22.1
CCOC(=O)CSc1nc2c(sc(=S)n2Cc2ccco2)c(=O)n1-c1ccccc1	5.1	-1.5	0.4	0.3	68.8*	59.7*
c1ccc(-c2nn3c(C4CCCCC4)nnc3s2)nc1	-1.7	19.0	0.3	0.4	59.3*	69.9*
Cc1ccccc1OCCn1cc(/C(N)=N/O)c2ccccc21	3.2	-3.1	0.3	0.8	22.6	67.4*
CC(C)COc1ccccc1C(=O)NC(CO)C(=O)O (stereo unspecified)	8.0	2.2	1	0.9	13.7	0.1
CCOCCCNS(=O)(=O)c1cc(Br)cc2c1N(C(=O)C1CC1)CC2	5.7	3.1	0.8	2.3*	-131.4	18.2
NS(=O)(=O)c1ccc(NC(=O)CSc2nnc(Cc3cccs3)n2-c2ccccc2)cc1	34.3*	-8.2	1.1	0.9	5.1	-13.4
CCOC(=O)c1c(C)oc2c(F)c(F)c(F)c(F)c2c1=O	11.2	0.0	1	1	2.3	3.9
N#CC(C(=O)NC1CC1)c1nc2ccccc2nc1N1CCN(C/C=C/c2ccccc2)CC1 (stereo unspecified)	20.9	1.9	1	0.6	44.9	4.8
CCOC(=O)CN1C(=O)C2(OCCCO2)c2ccccc21	12.4	-18.6	0.6	0.8	18.8	36.2
Clc1ccc(-c2cc(CSc3cccc(Cl)c3)on2)cc1	4.0	22.7	0.2	0.5	45.4	75.4*
COc1ccc(-c2nc(NC(=O)C3CCN(c4nc5ccccc5o4)CC3)sc2C)cc1	22.1	0.2	0.7	0.5	51.1*	29.2
Cc1cc(C(=O)OCC(=O)Nc2ccc(S(=O)(=O)N3CCOCC3)cc2)c(C)o1	-0.4	0.2	0.7	0.3	72.8*	29.0
Cc1ccccc1NC(=O)C1C2CCCC1C2c1ccccc1 (stereo unspecified)	-5.5	-7.0	0.6	0.8	15.5	36.9
SMILES	PostGolgi ctrl	PostGolgi yeast	CYP2C19 act	CYP2C9 act	CYP2C9 inhib	CYP2C19 inhib
O=C(Nc1nnc(CCS(=O)(=O)c2ccc(Br)cc2)s1)c1ccc([N+](=O)[O-])cc1	-3.0	-0.6	1.1	1.1	-11.4	-8.2
CCCOC(=O)CSC1=C(C#N)C(c2ccc3c(c2)OCO3)CC(=O)N1 (stereo unspecified)	-2.4	1.4	0.1	0	97.2*	92.2*
COc1ccc(CCNC(=O)C(C)OC(=O)c2ccco2)cc1OC (stereo unspecified)	0.8	-5.8	0.7	0.6	40.1	33.8
CCOC(=O)c1c(NC(=O)Nc2ccc(Cl)cc2)sc(C)c1C	0.0	-15.6	0.9	0.9	7.7	10.5
C/C(N)=C(/C#N)C(=O)COC(=O)C1Cc2ccccc2CN1S(C)(=O)=O (stereo unspecified)	-1.4	-1.2	0.9	0.8	17.8	5.5
CCCCN(C)CCCNC(=O)Cn1c(=O)sc2ccccc21	2.7	19.4	1.2	1.1	-9.4	-16.4
CC(C)C[C@H](NC(=O)OC(C)(C)C)c1nnc(SCC(=O)Nc2ccc(Br)cc2)o1	5.7	-6.9	0.3	0.8	23.5	65.0*
Cc1nc2c(c(=O)n1CCC1=CCCCC1)c1nc3ccccc3nc1n2/N=C/c1ccco1	13.8	-4.7	0.7	0.3	70.8*	34.9
CN(C)S(=O)(=O)c1cccc(N=c2scc(-c3ccc4c(c3)NC(=O)CO4)n2CC2CCCO2)c1 (stereo unspecified)	21.6	-7.2	0.5	0.5	50.3*	45.8
O=C(Nc1ccc(-c2cn3ccsc3n2)cc1)c1ccc(F)c(S(=O)(=O)N2CCOCC2)c1	22.3	3.7	0.8	0.5	45.5	15.3
CCOc1ccccc1C(=O)NCC(=O)OCC(=O)c1ccc2c(c1)OCCO2	0.5	2.1	1	1.7	-68.5	-4.7
CC(C)COC(=O)Nc1ccccc1C(=O)N1CCOCC1	6.8	2.3	0.8	1	4.8	17.7
OCC1(C2=NOC(O)(C(F)(F)F)C2)CCCCC1 (stereo unspecified)	9.3	15.5	0.9	0.6	36.7	12.3
COc1ccc(NC(=O)N(Cc2ccc(C)cc2)Cc2cccnc2)c(OC)c1	8.0	-12.9	0	0.1	90.0*	97.4*
O=c1c2ccccc2n(Cc2ccc(Cl)cc2)c(=O)n1Cc1ccco1	75.5*	-2.3	.	.	.	.
CCn1ncc(C2=NOC(C(=O)Nc3ccc4c(c3)OCO4)C2)c1C (stereo unspecified)	7.1	25.5	0.4	0.7	28.3	55.7*
CCN(c1ccc2c(c1)OCO2)S(=O)(=O)c1cc(Br)cc2c1N(C(C)=O)CC2	9.3	-4.0	0.4	1.4	-42.9	56.0*
O=C(NCc1ccccc1)C1CC2CCCC(C1)C2=O (stereo unspecified)	-0.9	8.0	1	1.1	-7.9	-4.1
O=[N+]([O-])c1ccc2c(c1)C(N1CCOCC1)/C(=C/COc1ccc(Cl)cc1Cl)O2 (stereo unspecified)	26.6	-1.9	0.6	0.2	77.2*	45.0
O=C(CS(=O)(=O)Cc1ccccc1)N1CCN(c2cccc(C(F)(F)F)c2)CC1	2.7	-3.9	0.4	0.9	12.2	56.7*

Compound activity (PubChem BioAssay)
